Columns and labels:
Experiment in all cases: DAPPL (digital affinity profiling via proximity ligation, sequencing); 10 mM Tris-HCl pH 7.5, 50 mM NaCl, 1 mM DTT, 4% glycerol, room temperature, 30 min; GST-TFs on glutathione beads, 16-mer random dsDNA library, 0.1% formaldehyde crosslink after washing; high values mean tight binding
Details in all cases: protein: recombinant; tags: N-terminal GST; dsDNA, one strand shown
[1] = biological target: T1, GABPA (Homo sapiens, UniProt Q06546 1-454)
T1 sequence: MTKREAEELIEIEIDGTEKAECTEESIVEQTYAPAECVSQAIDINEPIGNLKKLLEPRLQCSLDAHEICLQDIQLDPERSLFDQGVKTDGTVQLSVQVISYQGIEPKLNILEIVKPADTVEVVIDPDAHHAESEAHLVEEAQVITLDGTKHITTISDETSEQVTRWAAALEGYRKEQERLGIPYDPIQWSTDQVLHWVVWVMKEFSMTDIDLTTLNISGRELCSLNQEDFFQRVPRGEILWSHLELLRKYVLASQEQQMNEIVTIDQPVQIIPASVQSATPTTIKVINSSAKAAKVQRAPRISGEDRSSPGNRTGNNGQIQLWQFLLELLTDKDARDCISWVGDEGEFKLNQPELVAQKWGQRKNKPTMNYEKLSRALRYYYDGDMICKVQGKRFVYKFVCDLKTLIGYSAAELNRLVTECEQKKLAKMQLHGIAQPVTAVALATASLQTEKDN
Method in brief: (§1)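 A tag-only sample was pooled with DNA-barcoded human transcription factors that had been expressed in yeast as GST fusions and captured on glutathione beads. The pools were incubated for 30 min at room temperature with 200 nmole of a random double-stranded 16-mer DNA library in Tris/NaCl/DTT/glycerol buffer, then washed, crosslinked with 0.1% formaldehyde, proximity-ligated (BsaI/T4 ligase, 1 h, 37 °C), PCR-amplified and sequenced on an Illumina NextSeq500. Binding signal is each hexamer's read frequency for a factor divided by its frequency for the tag-only sample.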

[2] = biological target: ELF1 (Homo sapiens, UniProt P32519 1-619)
Sequence of ELF1 (P32519 whole entry): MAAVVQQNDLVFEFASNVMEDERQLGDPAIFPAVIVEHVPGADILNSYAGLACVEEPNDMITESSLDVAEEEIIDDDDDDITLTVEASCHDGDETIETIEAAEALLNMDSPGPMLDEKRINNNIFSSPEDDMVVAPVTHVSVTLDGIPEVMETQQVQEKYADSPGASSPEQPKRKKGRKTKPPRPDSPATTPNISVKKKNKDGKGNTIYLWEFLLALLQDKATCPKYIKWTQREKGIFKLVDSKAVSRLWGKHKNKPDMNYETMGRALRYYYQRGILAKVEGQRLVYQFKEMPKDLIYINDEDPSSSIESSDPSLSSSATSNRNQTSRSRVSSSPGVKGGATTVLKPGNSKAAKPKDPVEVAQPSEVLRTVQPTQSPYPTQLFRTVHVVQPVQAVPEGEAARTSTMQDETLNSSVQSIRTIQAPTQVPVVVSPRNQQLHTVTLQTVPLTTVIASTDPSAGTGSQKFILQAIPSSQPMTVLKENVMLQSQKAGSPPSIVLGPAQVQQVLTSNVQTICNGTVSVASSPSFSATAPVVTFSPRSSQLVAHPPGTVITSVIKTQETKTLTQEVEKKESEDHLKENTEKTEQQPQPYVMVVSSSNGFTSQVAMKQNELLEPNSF
Method in brief: as §1

[3] = biological target: T2, EHF (Homo sapiens, UniProt Q9NZC4 1-300)
T2 sequence: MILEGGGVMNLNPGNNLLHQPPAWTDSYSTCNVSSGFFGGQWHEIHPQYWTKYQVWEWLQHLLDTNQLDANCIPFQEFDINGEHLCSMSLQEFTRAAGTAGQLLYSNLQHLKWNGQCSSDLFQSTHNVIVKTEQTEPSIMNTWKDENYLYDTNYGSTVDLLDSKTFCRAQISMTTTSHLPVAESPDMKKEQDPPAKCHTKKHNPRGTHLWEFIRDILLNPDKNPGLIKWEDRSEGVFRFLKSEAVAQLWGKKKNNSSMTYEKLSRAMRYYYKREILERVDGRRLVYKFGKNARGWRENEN
Method in brief: as §1

[4] = biological target: SPIB (Homo sapiens, UniProt Q01892 1-262)
Sequence of SPIB (Q01892 whole entry): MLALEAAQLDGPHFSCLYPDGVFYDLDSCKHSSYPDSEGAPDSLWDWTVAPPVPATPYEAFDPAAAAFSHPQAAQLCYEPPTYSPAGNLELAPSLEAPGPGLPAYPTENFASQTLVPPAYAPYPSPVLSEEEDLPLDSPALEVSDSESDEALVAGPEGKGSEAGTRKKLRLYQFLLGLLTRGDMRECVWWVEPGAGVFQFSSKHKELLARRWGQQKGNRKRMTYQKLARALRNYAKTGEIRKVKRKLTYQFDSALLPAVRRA
Method in brief: as §1

[5] = biological target: T3, FEV (Homo sapiens, UniProt Q99581 1-238)
T3 sequence: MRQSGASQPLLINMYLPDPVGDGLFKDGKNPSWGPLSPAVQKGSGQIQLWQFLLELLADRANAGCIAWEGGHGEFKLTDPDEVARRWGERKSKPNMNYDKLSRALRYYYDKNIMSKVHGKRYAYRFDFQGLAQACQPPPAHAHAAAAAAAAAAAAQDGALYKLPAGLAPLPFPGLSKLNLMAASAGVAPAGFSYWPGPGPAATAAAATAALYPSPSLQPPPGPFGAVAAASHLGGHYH
Method in brief: as §1

[6] = biological target: ETV5 (Homo sapiens, UniProt P41161 1-510)
Sequence of ETV5 (P41161 whole entry): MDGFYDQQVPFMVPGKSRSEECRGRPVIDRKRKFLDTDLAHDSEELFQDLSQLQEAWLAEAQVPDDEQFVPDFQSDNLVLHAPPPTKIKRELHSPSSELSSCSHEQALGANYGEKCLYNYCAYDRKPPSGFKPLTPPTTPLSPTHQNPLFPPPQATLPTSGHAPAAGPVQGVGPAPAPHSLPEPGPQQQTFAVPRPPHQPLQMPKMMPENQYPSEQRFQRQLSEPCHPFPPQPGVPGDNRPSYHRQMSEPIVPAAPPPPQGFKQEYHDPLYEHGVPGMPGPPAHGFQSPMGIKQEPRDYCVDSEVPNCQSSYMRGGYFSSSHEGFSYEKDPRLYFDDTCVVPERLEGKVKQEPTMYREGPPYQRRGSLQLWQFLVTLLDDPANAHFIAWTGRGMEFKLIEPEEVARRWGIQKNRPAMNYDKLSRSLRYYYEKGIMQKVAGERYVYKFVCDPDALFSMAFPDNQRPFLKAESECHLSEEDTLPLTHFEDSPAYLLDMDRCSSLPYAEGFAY
Method in brief: as §1

[7] = biological target: T4, ETV2 (Homo sapiens, UniProt O00321 1-342)
T4 sequence: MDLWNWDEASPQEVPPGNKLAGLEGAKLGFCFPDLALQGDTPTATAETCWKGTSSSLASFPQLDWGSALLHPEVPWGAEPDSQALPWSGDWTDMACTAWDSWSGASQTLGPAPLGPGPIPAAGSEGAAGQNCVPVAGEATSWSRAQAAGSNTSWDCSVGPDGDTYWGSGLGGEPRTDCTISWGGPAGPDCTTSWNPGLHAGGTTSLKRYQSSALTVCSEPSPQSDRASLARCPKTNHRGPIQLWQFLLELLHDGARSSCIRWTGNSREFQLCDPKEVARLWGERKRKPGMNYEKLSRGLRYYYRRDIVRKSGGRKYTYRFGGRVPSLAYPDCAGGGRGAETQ
Method in brief: as §1

[8] = biological target: T5, ELF3 (Homo sapiens, UniProt P78545 1-371)
T5 sequence: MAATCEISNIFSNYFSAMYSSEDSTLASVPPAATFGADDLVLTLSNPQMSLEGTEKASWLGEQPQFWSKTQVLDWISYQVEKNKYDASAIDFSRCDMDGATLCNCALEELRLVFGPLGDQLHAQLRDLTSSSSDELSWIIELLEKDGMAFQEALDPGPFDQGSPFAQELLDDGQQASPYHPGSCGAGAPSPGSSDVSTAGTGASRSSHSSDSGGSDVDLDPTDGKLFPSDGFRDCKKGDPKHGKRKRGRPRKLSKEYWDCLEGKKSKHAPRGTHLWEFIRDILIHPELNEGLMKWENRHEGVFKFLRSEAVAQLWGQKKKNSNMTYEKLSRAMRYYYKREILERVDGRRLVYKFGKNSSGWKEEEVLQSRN
Method in brief: as §1

[9] = biological target: T6, SPDEF (Homo sapiens, UniProt O95238 1-335)
T6 sequence: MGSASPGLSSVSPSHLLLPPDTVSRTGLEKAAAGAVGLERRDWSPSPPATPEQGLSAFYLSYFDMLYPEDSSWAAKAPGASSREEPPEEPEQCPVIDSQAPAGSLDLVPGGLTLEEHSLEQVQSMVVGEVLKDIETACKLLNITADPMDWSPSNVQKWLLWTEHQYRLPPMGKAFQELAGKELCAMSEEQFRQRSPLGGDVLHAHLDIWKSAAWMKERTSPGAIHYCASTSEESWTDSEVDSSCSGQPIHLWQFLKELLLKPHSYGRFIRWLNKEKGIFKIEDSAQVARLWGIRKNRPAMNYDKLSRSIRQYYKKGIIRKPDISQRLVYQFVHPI
Method in brief: as §1

[10] = biological target: T7, ETV7 (Homo sapiens, UniProt Q9Y603 1-341)
T7 sequence: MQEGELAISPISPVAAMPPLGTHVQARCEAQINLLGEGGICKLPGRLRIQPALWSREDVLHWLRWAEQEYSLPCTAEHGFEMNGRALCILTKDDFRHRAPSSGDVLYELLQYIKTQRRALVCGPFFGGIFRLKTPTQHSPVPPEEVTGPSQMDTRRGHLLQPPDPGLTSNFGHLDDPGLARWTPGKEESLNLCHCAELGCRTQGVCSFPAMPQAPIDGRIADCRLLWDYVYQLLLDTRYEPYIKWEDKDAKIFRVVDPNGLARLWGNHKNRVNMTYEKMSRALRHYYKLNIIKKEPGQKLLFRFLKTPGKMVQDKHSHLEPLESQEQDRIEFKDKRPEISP
Method in brief: as §1

[11] = biological target: ETV6 (Homo sapiens, UniProt P41212 1-452)
Sequence of ETV6 (P41212 whole entry): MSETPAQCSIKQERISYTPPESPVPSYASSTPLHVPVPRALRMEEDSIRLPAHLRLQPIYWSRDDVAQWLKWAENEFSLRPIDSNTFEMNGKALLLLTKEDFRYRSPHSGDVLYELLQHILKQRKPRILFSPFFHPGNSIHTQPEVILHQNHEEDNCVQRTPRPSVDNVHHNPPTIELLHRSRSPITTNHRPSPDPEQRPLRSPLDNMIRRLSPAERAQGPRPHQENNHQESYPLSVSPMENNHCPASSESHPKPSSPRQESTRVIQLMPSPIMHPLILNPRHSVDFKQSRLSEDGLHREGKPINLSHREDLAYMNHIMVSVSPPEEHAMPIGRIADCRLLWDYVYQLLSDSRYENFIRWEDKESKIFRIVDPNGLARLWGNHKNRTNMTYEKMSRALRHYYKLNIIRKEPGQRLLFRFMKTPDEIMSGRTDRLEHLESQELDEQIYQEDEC
Method in brief: as §1

With CGGTTA the binding signal [1] was 1.01 fold enrichment (6-mer frequency, TF over GST control), the binding signal [2] was 1 fold enrichment (6-mer frequency, TF over GST control) and the binding signal [3] was 1.02 fold enrichment (6-mer frequency, TF over GST control). For the same sequence, the binding signal [4] was 1.02 fold enrichment (6-mer frequency, TF over GST control), the binding signal [5] was 1.04 fold enrichment (6-mer frequency, TF over GST control) and the binding signal [6] was 1.05 fold enrichment (6-mer frequency, TF over GST control). For the same sequence, the binding signal [7] was 1.06 fold enrichment (6-mer frequency, TF over GST control), the binding signal [8] was 1 fold enrichment (6-mer frequency, TF over GST control) and the binding signal [9] was 1.15 fold enrichment (6-mer frequency, TF over GST control). The binding signal [10] was 1 fold enrichment (6-mer frequency, TF over GST control) and the binding signal [11] was 1.09 fold enrichment (6-mer frequency, TF over GST control).

From PMC7862700, “An all-to-all approach to the identification of sequence-specific readers for epigenetic DNA modifications on cytosine”
